Screening data (PubChem)
This is a sample that favours compounds with a hit; in the whole collection about 7.6% have one here.
BRCA1 expr up – increases BRCA1 expression. MCF7-BRCA1-FFLuc reporter, luminescence, 48 h; response scale: scaled: vehicle 0%, 10 µM genistein 100%. Potency, µM (doses to about 46.1 µM), for the others: top-dose activation, most hits filed as activators. actives 1.1% (n = 380,000); further: potency means the concentration at half of the fitted maximal effect; nearly all actives have a fitted effect of over 80% in size
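Activators of BRCA1 expression were detected as increased firefly luciferase luminescence in engineered MCF7 cells after 48 h compound incubation. Signals were scaled to genistein 10 microM as full activation.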
Giardia killer – Giardia lamblia killing. Giardia lamblia trophozoite viability. activity change, % at 7.66 µM, hits read low. actives 0.15% (n = 340,000); in the data active means activity change below about -80%; inconclusive means between about -30% and that limit;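 further: parasites exposed to compound for two days anaerobically before the ATP read; on the % scale 0 is the no-effect control and ±100 the full control effect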
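Media and compound were dispensed first, then trophozoites at 100 cells/well; plates sat 48 hrs at 37 deg C without oxygen before ATP luminescence reagent was added and read after 15-30 min at room temperature.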
p53 reactivator – restores transcriptional activity of mutant p53; H1299 p53-A138V BP100-luciferase reporter, luminescence, 24 h; Potency, µM (series often up to 92.2 µM), for the others: top-dose activity change, positive = activation, most hits filed as activators; actives 0.063% (n = 320,000); further: potency means the concentration at half of the fitted maximal effect; % of control where 0% means no effect; nearly all actives have a fitted effect of over 45% in size
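p53-null H1299 cells stably carrying temperature-sensitive p53-A138V and a BP100-luciferase reporter were pinned with compounds (4-point, 1:5 series) and held 24 hrs at 37 deg C. Luminescence was read 10 min after detection reagent.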
VP16 counter – inhibits Gal4-VP16 luciferase reporter, ROR gamma counter-screen; Drosophila S2 Gal4-VP16 UAS-luciferase, luminescence, 20 h; Potency, µM (titrated, usually from 53.6 µM), inactives show at the top dose activity, negative = inhibition, most hits filed as inhibitors; actives 3.5% (n = 310,000); AID 2546;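 further: Gal4-VP16 expression switched on by copper sulfate through the metallothionein promoter; potency means the concentration at half of the fitted maximal effect; on the % scale 0 is the no-effect control and ±100 the full control effect; nearly all actives have a fitted effect of over 50% in size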
ELG1 repair inh – ELG1-dependent DNA repair inhibition | HEK293T ELG1-luciferase reporter, luminescence, 16 h; DNA damage induced by 5-fluorouridine | Potency, µM (top dose mostly 46.1 µM), for the others: at the highest dose activity change, negative = inhibition, usual class: inhibitors | actives 2.3% (n = 330,000) | AID 504467; further: potency means the concentration at half of the fitted maximal effect; on the % scale 0 is the no-effect control and ±100 the full control effect; nearly all actives have a fitted effect of over 55% in size
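Reporter activity after DNA damage by 5-fluorouridine is monitored. Compound-treated cells incubate 16 hr at 37 °C, then ONE-Glo is added for 30 min before luminescence reading.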
RORg inh – blocks mouse ROR gamma transcriptional activity | actives 5.4% (n = 310,000) | AID 2551 | Drosophila S2 Gal4-RORgamma UAS-luciferase reporter, 20 h | P51450 | Potency, µM (top dose mostly 53.6 µM), inactives show at the top dose activity change, negative = inhibition, actives largely listed as inhibitors; further: potency means the concentration at half of the fitted maximal effect; on the % scale 0 is the no-effect control and ±100 the full control effect; nearly all actives have a fitted effect of over 60% in size
Target sequence (P51450 whole entry, looked up, the tested form may be a part): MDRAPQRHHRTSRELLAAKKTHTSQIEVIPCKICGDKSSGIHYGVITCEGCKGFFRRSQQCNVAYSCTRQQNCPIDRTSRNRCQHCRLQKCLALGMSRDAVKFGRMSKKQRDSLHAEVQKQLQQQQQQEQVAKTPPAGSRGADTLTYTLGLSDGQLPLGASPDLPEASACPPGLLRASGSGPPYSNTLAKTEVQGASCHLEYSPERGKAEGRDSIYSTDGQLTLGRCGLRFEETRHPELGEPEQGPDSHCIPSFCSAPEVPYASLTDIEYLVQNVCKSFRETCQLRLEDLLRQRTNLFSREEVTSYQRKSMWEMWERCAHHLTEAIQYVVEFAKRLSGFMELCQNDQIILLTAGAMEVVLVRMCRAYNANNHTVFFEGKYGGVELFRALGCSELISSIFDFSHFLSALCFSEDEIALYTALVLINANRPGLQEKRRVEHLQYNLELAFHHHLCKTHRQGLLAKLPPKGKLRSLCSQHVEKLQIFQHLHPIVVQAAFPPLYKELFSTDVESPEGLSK
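Read-out: Photinus luciferase luminescence; inhibitors lower reporter signal. Insect Schneider cells with Gal4-ROR gamma fusion under metallothionein promoter, UAS reporter; 700 uM final copper sulfate induction, 20 hr, ambient temperature.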
* = called active by the depositor; ? = inconclusive; . = no result shown; [ ] = dose if it differs, or a comment. Unless noted, the call rests on the fitted dose curve; in most records, active means well fitted curve in the direction sought with a large enough effect; inconclusive means small, poorly fitted or top-dose-only effect, or another doubt; inactive means no such curve, though single readings can be large; an effect the other way counts as inactive or inconclusive.

SMILES | BRCA1 expr up | Giardia killer | p53 reactivator | VP16 counter | ELG1 repair inh | RORg inh
CC1C/C(=C\c2cccnc2)C(=O)/C(=C/c2cccnc2)C1 (configuration not stated) | -83.0% | ? | -19.6% | 0.631µM* | 2.06µM* | 1.12µM*
CCc1n[nH]c(=S)n1/N=C/c1c(O)ccc2ccccc12 | -0.1% | -4.7 | . | 20µM* | 3.8% | ?
CN1C(=O)NC(c2ccc(O)cc2)C(C(=O)c2cccs2)C1(O)C(F)(F)F (configuration not stated) | 70.7% | -2.7 | 11.8% | 26.1% | 16.0% | -44.0%
O=C(OCC(=O)N1CCOCC1)c1ccc2c(c1)OCCO2 | 78.0% | 4.3 | ? | 9.7% | ? | 4.3%
Cc1ccc(NC(=O)c2ccc(OCC3CCCO3)cc2)nc1 (configuration not stated) | ? | -11.8 | 9.2% | . | ? | .
O=[N+]([O-])c1ccc2c(c1N1CCCCC1)=NC1(CCCCC1)[N+]=2[O-] | -6.8% | 14.5 | 1.1% | -2.6% | 0.0% | 14.6%
CCN1C(=NCc2cccc(C(F)(F)F)c2)N[C@@H](c2cccc(C(F)(F)F)c2)C(C(=O)OC)=C1C | -68.0% | . | . | . | . | .
O=C(CSc1nnc(-c2cccnc2)n1Cc1ccco1)Nc1cccc(O)c1 | 7.1% | -1.3 | 3.4% | -1.4% | 6.8% | -2.3%
O=C(O)CCCCCCCCCC(=O)c1cccs1 | 1.8% | ? | 4.7% | 3.55µM* | 12.7% | 10µM*
O=C(NC(NC(=S)Nc1c(Cl)cc(Cl)cc1Cl)C(Cl)(Cl)Cl)OCc1ccccc1 (configuration not stated) | -76.4% | 8.5 | 3.0% | 5.62µM* | -19.3% | 7.08µM*
O=C(COC(=O)c1cc(NS(=O)(=O)c2cccs2)ccc1O)Nc1cc(Cl)ccc1Cl | 18.9% | -18.9 | 1.4% | 12.6µM* | 1.6% | ?
CCOC(=O)C(Cc1ccc(O)cc1)Nc1nc2ccccc2o1 (configuration not stated) | -8.1% | 12.7 | . | . | . | .
CCOC(=O)N1CCC(N2C(=O)c3ccccc3C2Nc2ccc(Cl)cn2)CC1 (configuration not stated) | -0.2% | -5.2 | -2.2% | -3.4% | -26.6% | ?
Cc1ccn2cc(-c3cc4ccccc4oc3=O)nc2c1 | -19.7% | -16.8 | 4.3% | ? | ? | 2.51µM*
Cc1ccc(-c2cc(C(=O)Nc3ccncc3)c3ccccc3n2)cc1 | -1.6% | 18.5 | 5.9% | . | ? | .
O=C(CCN1CCCCC1)c1ccc2c(c1)OCO2 | -15.3% | -10.8 | -10.8% | 12.6µM* | 3.5% | 3.16µM*
COc1cccc2cc(CC(=O)c3ccc(C)c(C)c3)c(=O)oc12 | 11.2µM* | -3.7 | 1.9% | 0.5% | ? | 23.2%
CCN1CCN(c2ccc(S(=O)(=O)N3CCOCC3)cc2NC(=O)/C=C/c2cccc(OC)c2OC)CC1 | -1.6% | -3.3 | -4.7% | . | -13.1% | .
O=C(Nc1nnc(C2=COCCO2)o1)C1CCCCC1 | 4.9% | 26.3 | 7.0% | 1.1% | 2.6% | 19.7%
O=C(Nc1nnc(C2=COCCO2)o1)c1cccc(F)c1 | -0.6% | ? | 2.4% | 0.562µM* | 0.8% | 0.631µM*
O=C(CN1C(=O)S/C(=C\c2ccc(Cl)cc2)C1=O)NNC(=O)c1ccccc1O | -28.6% | 30.0 | 1.2% | -2.2% | 31.4% | -5.0%[10 µM]
CCC(O)(Cc1ccccn1)Cc1ccccn1 | -2.8% | 4.5 | . | . | . | .
Cc1ccccc1Nc1c(-c2ccccn2)nc2c(C)cccn12 | -31.4% | 4.0 | 0.4% | 7.94µM* | ? | 3.98µM*
Cc1ccc(-c2nc3ccccc3s2)cc1S(=O)(=O)N1CCCC1 | 0.3% | 1.3 | 20.7% | 3.0% | ? | 43.8%
Cc1cnc(NC(=O)CC2CCCC2)s1 | ? | -8.9 | -2.6% | 5.5% | ? | ?
SMILES | BRCA1 expr up | Giardia killer | p53 reactivator | VP16 counter | ELG1 repair inh | RORg inh
CCOc1ccc(/C=C/C(=O)Nc2cccc(C(C)=O)c2)cc1 | 57.3% | -14.5 | 26.9% | 4.47µM* | ? | 1.12µM*
CCOC(=O)c1c(NC(=O)CNCCO)sc(C)c1C | -31.5% | 13.2 | -5.3% | -17.5% | 14.6% | ?
CCCNC(=O)C(Cc1ccccc1)NS(=O)(=O)c1cccc2nsnc12 (configuration not stated) | 1.3% | 15.5 | -3.6% | 1.1% | -1.4% | 6.9%
COc1ccc(C(=O)N/N=C/c2ccc(SC)cc2)cc1 | 36.8% | 6.7 | 26.8% | 0.0% | 11.0% | ?
CCN(CC(=O)Nc1c(F)cccc1F)C(=O)c1n[nH]c2ccccc12 | -17.7% | 44.9 | -4.4% | 1.3% | -7.5% | ?
Cc1ccc(NC(=O)c2ccccc2-c2ccc(C(F)(F)F)cc2)cc1S(=O)(=O)N1CCOCC1 | -42.7% | 13.5 | -8.0% | -8.5% | 20.6µM* | 41.1%
Cc1ccc(C(=O)OCC(=O)c2c[nH]c3ccccc23)cc1S(=O)(=O)N1CCCCC1 | -65.4% | -21.4 | -0.3% | -4.5% | 25.9µM* | ?
COc1ccc(/C=N/NC(=S)Nc2ccccc2)cc1COc1ccc(Br)cc1 | -32.3% | -14.2 | 4.6% | 2.24µM* | -15.4% | 0.316µM*
CSc1cccc(NC(N)=O)c1 | 3.9% | -15.4 | -0.9% | 16.2% | 10.6% | 14.1%
COc1cccc(CNC(=O)C(NS(=O)(=O)c2cccs2)C(C)C)c1 (configuration not stated) | -5.9% | . | . | . | . | .
COc1cccc(/C=c2\s/c(=C\C(=O)C(C)(C)C)[nH]c2=O)c1 | -68.3% | -3.2 | 8.7% | ? | ? | 10µM*
NNc1nc(-c2ccccc2Cl)c2cc(Br)ccc2n1 | -26.8% | ? | -3.0% | ? | -15.1% | 11.2µM*
CC(C)(C)C1CCC(=NNC(=O)CN(c2ccccc2)S(C)(=O)=O)CC1 (configuration not stated) | 49.2% | 0.0 | 6.1% | 2.0% | 4.1% | -9.8%
O=C(Nc1ccc(N2CCCCC2)cc1)c1cccnc1Cl | 10µM* | 7.3 | 16.9% | 14.1% | ? | 44.9%
O=C(O)/C=C/c1ccc(S(=O)(=O)Nc2ccc(OCc3ccccc3)cc2)cc1 | 14.2% | -11.8 | -1.9% | -11.8% | 5.1% | 0.0%
CCCCNC(=S)Nc1ccc(C(F)(F)F)cc1 | -55.3% | 9.3 | 2.5% | 12.6µM* | ? | 4.47µM*
O=C(NNC(=S)NCc1ccccc1)c1ccccc1OC(F)F | -28.6% | -7.8 | -10.0% | ? | -0.4% | -41.5%
